The list is not random: actives were taken first. Their share in the collection is about 9.1%.
D1 mod – D1 dopamine receptor (human) allosteric modulation. P21728. HEK293 D1, CRE-luciferase, dopamine EC30 potentiation; actives deviate in either direction. B-score at 10 µM. 58,000 compounds, 5.9% hits. AID 641;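 active = luminescence count or its row- and column-corrected plate score outside the 99.7% band of the plate's sample wells, on either side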
Target sequence (P21728 whole entry, looked up): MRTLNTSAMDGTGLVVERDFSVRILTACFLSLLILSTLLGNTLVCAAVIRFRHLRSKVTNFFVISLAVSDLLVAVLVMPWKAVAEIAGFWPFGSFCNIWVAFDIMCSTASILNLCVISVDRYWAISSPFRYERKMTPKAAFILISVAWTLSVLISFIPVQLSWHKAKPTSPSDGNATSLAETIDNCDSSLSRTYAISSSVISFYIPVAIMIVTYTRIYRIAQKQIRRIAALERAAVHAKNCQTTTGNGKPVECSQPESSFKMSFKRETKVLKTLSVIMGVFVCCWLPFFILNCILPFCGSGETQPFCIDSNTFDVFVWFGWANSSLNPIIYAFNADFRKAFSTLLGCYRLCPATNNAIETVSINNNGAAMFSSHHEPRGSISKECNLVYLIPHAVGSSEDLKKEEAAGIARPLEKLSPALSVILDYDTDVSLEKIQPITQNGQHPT
M1 agonist – activates the M1 muscarinic receptor; AID 626; CHO-M1 cells, Fluo-4 calcium fluorescence, agonist mode; hits give high values; 64,000 compounds, 3% hits; B-score at 10 µM;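 active = fluorescence rise, raw or as B-score row- and column-corrected plate score, outside the 99.7% band of its plate's samples, either direction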
Htt clearance – mutant huntingtin protein clearance; 47,000 compounds, 0.42% hits; HeLa Exon1htt(103Q)mCFP, aggregate imaging; zero = plate's median compound well; AID 853; inhibition, % at 1.5 µM;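 active = inhibition of aggregate fluorescence above about 70%, also judged a hit by eye on the cell image, limit read from the data, passing the limit was not always enough; inconclusive = no rule stated for this call; inactive = not judged a hit on image review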;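 also: cells exposed to compound for three days before fixation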
M1 antag – blocks the rat M1 muscarinic receptor response to acetylcholine | P08482 | CHO-M1 cells, Fluo-4 calcium, ACh EC80 antagonist mode; hits give low values | B-score at 10 µM | 64,000 compounds, 3.4% hits;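 active = calcium fluorescence response, raw or row-and-column corrected B-score, differing from the plate sample mean either way at a set confidence level, mostly lower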
M1 ag confirm – rat M1 muscarinic agonism, confirmation; shares compounds with M1 agonist; CHO-M1 cells, Fluo-4 calcium fluorescence, agonist mode; actives lie on both sides; fluorescence change (max-min) at 10 µM; 1,700 compounds, 19% hits; AID 1488;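 active = fluorescence change differs from the solvent-only DMSO control mean at a set confidence level in both duplicate runs; inconclusive = differs from solvent-only control mean in just one of two runs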;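 also: an EC20 dose of acetylcholine follows compound addition during the same imaging run; raw fluorescence intensity difference in instrument units with no normalization to controls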
M4 ag counter – rat M4 muscarinic agonism, M1 counter-screen; shares compounds with M1 agonist; CHO M4/Gqi5 cells, Fluo-4 calcium fluorescence, agonist mode; actives lie on both sides; fluorescence change (max-min) at 10 µM; 1,700 compounds, 9% hits;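 active = fluorescence change differing from the plate's solvent-only control wells at 99.7% confidence in both duplicates, whether higher or lower; inconclusive = differs from solvent controls in only one of two duplicates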
An asterisk follows results filed as active; ? = inconclusive; . = no result shown.

SMILES	D1 mod	M1 agonist	Htt clearance	M1 antag	M1 ag confirm	M4 ag counter
Cn1nc(-c2ccc(Cl)cc2)c2cc(C(=O)NCC3CCCO3)sc21 (configuration not stated)	0.296	0.424	-22.0	-0.193	.	.
CC(N=c1ccccn1C(=O)Nc1ccc(F)cc1)c1ccco1 (configuration not stated)	-0.589	0.539	-9.4	-0.741	.	.
COc1ccc(OC)c(NC(=O)CSc2nnc(CNC(=O)COc3ccc(Cl)cc3)o2)c1	1.69	-1.55	-94.5	1.06	.	.
Cc1ccc2[nH]c(=O)c(CN(Cc3nnnn3Cc3ccccc3)C3CCCC3)cc2c1	0.0281	0.352	.	-0.113	.	.
Cc1cccc(NC(=O)C2CC(=O)N(c3ccccc3)C2)c1C (configuration not stated)	.	.	-45.6	.	.	.
COC(=O)C1=C(N)Oc2cc(N(C)C)ccc2C1c1ccccc1OC (configuration not stated)	0.537	10*	.	-0.703	17.7	-19.5
O=C(c1cnc(N2CCN(c3ncccn3)CC2)c2ccccc12)N1CCN(c2ccccn2)CC1	-1.45	12.3*	47.3	-1.29	-10.3	-12.1
Clc1ccc(C(c2nnnn2C2CCCC2)N2CCSCC2)cc1 (configuration not stated)	.	8.02*	-58.8	1.01	-18.7	?
O=C(CN1C(=O)NC2(CCc3ccccc32)C1=O)c1ccc2c(c1)OCCO2 (configuration not stated)	.	-0.344	.	1.93	.	.
COC(=O)C1CCN(C(=O)COc2cc3sc(C)nc3c3sccc23)CC1	0.51	-0.363	.	-0.00933	.	.
COc1ccccc1-c1noc(CCC(=O)Nc2cc(C(F)(F)F)ccc2Cl)n1	2.5	0.0277	4.9	-0.00297	.	.
CCN(CC)c1ccc2c(C)c(CN3CCOCC3)c(=O)oc2c1	0.132	7.1*	8.1	-2.95*	43.1	-0.888
C=CCc1c(C)nc(N)[nH]c1=O	.	.	-3.3	.	.	.
Cc1cc(C)c(NC(=O)C2CCCN2CCO)c(C)c1 (configuration not stated)	0.121	2*	-11.7	0.223	1.76	-8.93
COC(=O)C1=C(C)N(C)C(C)=C(C(=O)OC)C1c1ccc(C(=O)OC)cc1	-0.525	-0.698	-89.2	-1.88	.	.
CCOCCCn1cnc2c(c1=O)c1nc3ccccc3nc1n2-c1ccccc1	0.601	3.9*	-7.5	0.0575	?	-37.5
CCOC(=O)N1CCC(NCCNC(=O)c2ccc(Cl)cc2)CC1	-0.374	18.2*	-10.2	-0.875	115*	1.44
O=C(Nc1cccnc1)c1cc(-c2ccc3c(c2)OCO3)on1	-3.75	-0.529	.	0.94	.	.
CCc1ccc(N(CC(=O)Nc2nc3ccc(C)cc3s2)S(=O)(=O)c2c(C)noc2C)cc1	.	.	-214.4	.	.	.
C=CCc1ccccc1OCC(O)CNC(C)C (configuration not stated)	-1.55	1.03	.	-0.564	.	.
O=C(O)c1ccc(S(=O)(=O)NC2CCCc3ccccc32)cc1 (configuration not stated)	-0.038	2.91*	33.6	0.329	?	?
COc1ccc(N=c2oc3c(OC)cccc3cc2C(=O)NCc2ccco2)cc1OC	-3.92*	14.8*	.	0.315	17.8	-1.75
C[C@H](NC(=O)NCc1cccs1)C(=O)O	0.387	-0.207	-5.8	0.148	.	.
CCCN(CCC)c1nc(C)cc(C(C#N)c2nc3ccccc3o2)n1 (configuration not stated)	0.159	6.44*	.	0.189	4.7	-23.9
COc1ccc(S(=O)(=O)Nc2ccccc2C(=O)NCc2ccco2)cc1	0.0374	3.85*	-6.5	-0.126	-2.27	-24.7
SMILES	D1 mod	M1 agonist	Htt clearance	M1 antag	M1 ag confirm	M4 ag counter
O=C(Cn1nnc(-c2ccccc2)n1)OCc1csc(-c2ccccc2)n1	0.0186	13.6*	.	-0.206	-26.8	-27.6
Cc1nc2cc(F)ccc2n1C1CCN(S(=O)(=O)c2ccccc2)CC1	-0.827	-0.0206	39.8	-0.00787	.	.
CCOc1ncccc1C(=O)Nc1ccc2c(C)cc(=O)oc2c1	-0.24	13.4*	.	0.445	?	?
CCCOc1ccc2[nH]cc(C(=O)O)c(=O)c2c1	0.752	0.0177	.	-0.594	.	.
COc1ccc(CNC(=O)Cc2nn(C)c(=O)c3ccccc23)cc1	-0.815	10.8*	.	-0.476	8.42	3.57
CCOc1ccc(C2=CS/C(=C(\C#N)c3nnc4n3CCCCC4)N2CC)cc1	-3.73	3.83*	8.8	-0.0564	-17.8	-38.4
C/C(N)=C(/C#N)C(=O)CSc1nnc(NC(C)C)s1	-0.154	0.748	-9.6	-0.0951	.	.
COc1cc(OC)cc(C(C(=O)NCc2ccccc2)N(Cc2ccco2)C(=O)c2ccno2)c1 (configuration not stated)	.	7.11*	.	-0.303	-14.3	?

Assay outcomes: PubChem BioAssay, several laboratories
